{
  "source": "PubChem BioAssay AID652010",
  "about": "(The Scripps Research Institute Molecular Screening Center, 2013)",
  "note": "In all, about 370,000 compounds went through this assay and about 4,100 (1.1%) were called active. This is one part of a sample in which actives are shown more often than they occur.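 Rule for the calls: active = inhibition above the mean over all tested compounds plus 3 SD (cut at about 3.6% in these data); inactive = the rest.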",
  "data": [
    {"assay": "DAX1 (NR0B1) inhibitors on StAR promoter, primary screen, cell-based, luminescence, SF-1 (NR5A1), full-length DAX-1 (AID 652010);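 note: 0% = DAX-1 cells with DMSO and 100% = cells lacking DAX-1 with DMSO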", "settings": "HEK293T StAR-luciferase reporter, SF-1/DAX-1 repression relief; at 6.8 µM; stronger effect = higher value", "values": [
      {"smiles": "O=C(NC1CCc2ccccc21)C12CN(Cc3ccccc3)CC1C(c1cccc([N+](=O)[O-])c1)=NO2", "note": "(configuration not stated)", "inhibition": "-0.99% (inactive)"},
      {"smiles": "C=CCN1C(C(=O)OC)CN(Cc2cn(Cc3ccccc3)nn2)CCS1(=O)=O", "note": "(configuration not stated)", "inhibition": "-0.18% (inactive)"},
      {"smiles": "Cc1c(N=Nc2ccc(N(C)C)cc2)c(=O)n(-c2ccccc2)n1C", "inhibition": "4.03% (active)"},
      {"smiles": "Cc1nc(N2CCCCC2)sc1C=O", "inhibition": "0.27% (inactive)"},
      {"smiles": "C=CCN1C(=O)[C@@H](CC(=O)N2CCN(C(=O)c3ccco3)CC2)[C@]2(C(=O)OC)CCCCC=C12", "inhibition": "0.15% (inactive)"},
      {"smiles": "O=C(O)c1ccc2c(=O)n3c(nc2c1)/C(=C/c1ccc(OC(F)F)cc1OC(F)F)CC3", "inhibition": "0.3% (inactive)"},
      {"smiles": "Cc1cccc(NC(=O)COc2ccc(Br)cc2C)n1", "inhibition": "2.42% (inactive)"},
      {"smiles": "COc1ccc(N2CCN(CCNS(=O)(=O)c3ccc([N+](=O)[O-])cc3)CC2)cc1", "inhibition": "-1.45% (inactive)"},
      {"smiles": "C=CCN1C(=O)[C@@H](CC(=O)NCCCCc2ccccc2)[C@]2(C(=O)OCC)CCCCC/C=C/12", "inhibition": "-0.85% (inactive)"},
      {"smiles": "O=[N+]([O-])c1ccc2nc(-c3ccccn3)[nH]c2c1", "inhibition": "3.65% (active)"},
      {"smiles": "CC(C)N1CCCCC(NC(=O)C(C)(C)C)C1=O", "note": "(configuration not stated)", "inhibition": "-0.67% (inactive)"},
      {"smiles": "N#Cc1c(NC(=O)c2ccc(N3CCOCC3)c([N+](=O)[O-])c2)sc2c1CCCC2", "inhibition": "0.44% (inactive)"},
      {"smiles": "Cc1ccc(-c2nnc(SCC(=O)Nc3ccc(Oc4ccccc4)cc3)n2Cc2ccco2)cc1", "inhibition": "-2.13% (inactive)"},
      {"smiles": "N#Cc1cccc(OC(=O)c2ccc3c(=O)n4c(nc3c2)CCC4)c1", "inhibition": "-0.02% (inactive)"},
      {"smiles": "Cc1ccc(C(=O)Nc2ccc3c(c2)OCCO3)cc1S(=O)(=O)N1CCOCC1", "inhibition": "1.01% (inactive)"},
      {"smiles": "COc1cccc(CNC(=O)[C@H]2CCCN2C(=O)[C@H]2CCCN2C(=O)C2CCCCC2)c1", "inhibition": "-1.49% (inactive)"},
      {"smiles": "O=C(COc1ccc(-c2ccccc2)cc1)NN=C1CCCC1", "inhibition": "-1.32% (inactive)"},
      {"smiles": "Cc1ccnc(NC(=O)CCCOc2ccccc2)c1", "inhibition": "0.57% (inactive)"},
      {"smiles": "COc1cc(OC)c(C(=O)NNC(=O)c2ccccc2-n2cccc2)cc1OC", "inhibition": "0.07% (inactive)"},
      {"smiles": "Cc1cc(C(=O)NN=C/C=C/c2ccco2)n[nH]1", "inhibition": "0.49% (inactive)"},
      {"smiles": "COc1ccc(C(=O)NC2CCN(C(=O)Nc3ccc(F)cc3)CC2)cc1", "inhibition": "-0.44% (inactive)"},
      {"smiles": "CC(C)(C)c1ccc(/C=C/C(=O)NCCCn2ccnc2)cc1", "inhibition": "0.37% (inactive)"},
      {"smiles": "CC(C)(C)n1nc(C2CC2)c(Br)c1NC(=O)c1ccccc1F", "inhibition": "-1.59% (inactive)"},
      {"smiles": "Cc1nc2cc(NCc3cccs3)ccc2n1C", "inhibition": "2.41% (inactive)"},
      {"smiles": "O=C(NCc1ccccc1)[C@H]1CCCN1C(=O)[C@@H]1CCCN1C(=O)c1ccc(Cl)cc1Cl", "inhibition": "0.24% (inactive)"},
      {"smiles": "COC(=O)C[C@H]1CC[C@H]2[C@H](COc3ccc(NC(=O)C4CC4)cc3C(=O)N2C)O1", "inhibition": "1.68% (inactive)"},
      {"smiles": "C#CCN([C@H](C(=O)OC)C(C)CC)S(=O)(=O)c1ccccc1Br", "note": "(some centres not stated)", "inhibition": "-0.34% (inactive)"},
      {"smiles": "CCCCOCCCNC(=O)C[C@H]1C[C@@]2(C(=O)OC)C(=C[C@H](C(C)(C)C)O[C@@H]2C)N(CCc2ccc(OC)c(OC)c2)C1=O", "inhibition": "-0.4% (inactive)"},
      {"smiles": "COc1ccc(-c2csc(Cc3nc(O)cs3)n2)cc1", "inhibition": "4.06% (active)"},
      {"smiles": "COc1ccc(-c2cn3ccc(C)cc3n2)cc1", "inhibition": "5.29% (active)"},
      {"smiles": "COc1ccc(C(=NN)c2ccc(OC)cc2)cc1", "inhibition": "0.31% (inactive)"},
      {"smiles": "CCCCN1CCN(C(=O)c2ccc3c(c2)NC(=O)C(C)(C)O3)CC1", "inhibition": "0.65% (inactive)"},
      {"smiles": "CC(NS(=O)(=O)c1ccc(OCC(=O)N2CCCC2)cc1)c1ccccc1", "note": "(configuration not stated)", "inhibition": "0.22% (inactive)"},
      {"smiles": "COC(=O)c1cc(NC(=O)c2cc(C(C)(C)C)nn2Cc2cccc(C)c2)ccc1N1CCOCC1", "inhibition": "-0.35% (inactive)"},
      {"smiles": "O=[N+]([O-])c1ccc(N/N=C2/CCCCC2c2ccccn2)c([N+](=O)[O-])c1", "note": "(configuration not stated)", "inhibition": "-0.26% (inactive)"},
      {"smiles": "Cc1cccc(C(=O)Nc2c(-c3ccc(F)cc3)nc3ncccn23)c1", "inhibition": "-1.21% (inactive)"},
      {"smiles": "CCCCNc1cccc2c1S(=O)(=O)N[C@@H](C)CO2", "inhibition": "-0.56% (inactive)"},
      {"smiles": "C=CCn1c(C)cc(C(=O)CN2C(=O)c3ccccc3C2=O)c1C", "inhibition": "3.9% (active)"},
      {"smiles": "O=C(NCCc1ccccc1)Oc1ccc(Cl)cc1", "inhibition": "0.42% (inactive)"},
      {"smiles": "CNCC(O)c1ccc(O)c(O)c1", "note": "(configuration not stated)", "inhibition": "5.84% (active)"},
      {"smiles": "Cc1ccccc1NC(=O)Cn1nnc(-c2ccccc2F)n1", "inhibition": "-0.11% (inactive)"},
      {"smiles": "CCCCCCNC(=O)O[C@H]1CN(C(=O)OC(C)C)N(C(=O)OC(C)C)[C@@H]2CN(S(=O)(=O)c3ccc(C)cc3)C[C@]12O", "inhibition": "4.45% (active)"},
      {"smiles": "COc1cccc(CNC(=O)C2CCCN(c3nc4ccccc4o3)C2)c1OC", "note": "(configuration not stated)", "inhibition": "-1.08% (inactive)"},
      {"smiles": "Cc1cc(OC(=O)NCCc2ccc(F)cc2)ccc1F", "inhibition": "-0.8% (inactive)"},
      {"smiles": "CCC(C)c1ccc(O)c(/C=N/O)c1", "note": "(configuration not stated)", "inhibition": "0.8% (inactive)"},
      {"smiles": "Cc1ccc(C(=O)N2CCN(C3CCCCC3)CC2)s1", "inhibition": "0.45% (inactive)"},
      {"smiles": "CC(=O)c1ccc(NC(=O)CCc2nnc3ccc(NCc4ccco4)nn23)cc1", "inhibition": "4.34% (active)"},
      {"smiles": "CCc1nc2ccc(C(=O)Nc3ccc(OC)c(OC)c3)cn2c1N(C)C(=O)c1cccc(OC)c1", "inhibition": "-1.08% (inactive)"},
      {"smiles": "CC1CCN(c2ccc(C(=O)O)cc2NS(=O)(=O)c2ccc(Br)s2)CC1", "inhibition": "-1.22% (inactive)"},
      {"smiles": "Cn1nc(-c2ccccc2)c(CSc2cccc(Cl)c2)c1Cl", "inhibition": "-0.99% (inactive)"},
      {"smiles": "CC(=O)Nc1nc2ncccn2c1-c1ccc(C(F)(F)F)cc1", "inhibition": "-0.41% (inactive)"},
      {"smiles": "O=C(c1cc(-c2ccccc2O)on1)N1CCCC1", "inhibition": "6.48% (active)"},
      {"smiles": "CN(Cc1ccccc1)C(=O)COC(=O)/C=C/c1ccc2c(c1)OCO2", "inhibition": "0.06% (inactive)"},
      {"smiles": "Fc1ccccc1/C=N/Nc1cc(N2CCCCC2)ncn1", "inhibition": "3.71% (active)"},
      {"smiles": "CCNC(=O)c1sccc1-n1cccc1", "inhibition": "-0.31% (inactive)"},
      {"smiles": "O=C(OC12CCCN(C1)/C(=C/c1ccccc1)C2)c1ccco1", "note": "(configuration not stated)", "inhibition": "0.04% (inactive)"},
      {"smiles": "Cc1ccccc1CN1CCCCC(NC(=O)Nc2ccccc2F)C1=O", "note": "(configuration not stated)", "inhibition": "-2.67% (inactive)"}
    ]}
  ]
}
